dFosB act – enhances mouse delta FosB homodimer DNA binding; P13346; purified delta FosB, TAMRA-CDK5 oligo fluorescence polarization; percent of positive-control signal above neutral wells; activation, % at 25 µM; actives 0.99% (n = 340,000); AID 493131;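 active means mean activation above about 17%, with every replicate also reaching it, limit read from the data, passing the limit was not always enough; inconclusive means only one of the two conditions met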
Dyrk1A ADPGlo – inhibitors of rat Dyrk1A kinase; ADP-Glo luminescence, NFATc1 peptide; inhibition, % at 12.5 µM; actives 0.43% (n = 310,000); in the data active means inhibition above about 50%;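 further: plate controls were vehicle with enzyme for no effect and no enzyme for full effect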
Bfl-1 A1 inh – inhibitors of the anti-apoptotic protein A1, read as caspase activation. MEF A1-2A-BIM cells, Caspase-Glo 3/7 luminescence, 3 h; percent of clofoctol response, vehicle zero. caspase activation, % (no concentration beside the values). actives 0.066% (n = 330,000). AID 2462;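 active means over half of replicate activation scores above 10%, or exactly half above 10 with the replicate mean above 10; inconclusive means replicate mean below 10 yet half the replicates above 10; inactive means over half of replicates below 10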
B2AR ag – human beta-2 adrenergic receptor agonism by FAP; actives 0.43% (n = 340,000); Am2.2-beta2AR cells, FAP receptor internalization, flow cytometry; response, % (test concentration not listed); P07550; AID 504454;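 active means response above a set limit, near 3 SD of response in nonfluorescent compounds, cut at about 42% in these data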
Target sequence (P07550 whole entry, looked up): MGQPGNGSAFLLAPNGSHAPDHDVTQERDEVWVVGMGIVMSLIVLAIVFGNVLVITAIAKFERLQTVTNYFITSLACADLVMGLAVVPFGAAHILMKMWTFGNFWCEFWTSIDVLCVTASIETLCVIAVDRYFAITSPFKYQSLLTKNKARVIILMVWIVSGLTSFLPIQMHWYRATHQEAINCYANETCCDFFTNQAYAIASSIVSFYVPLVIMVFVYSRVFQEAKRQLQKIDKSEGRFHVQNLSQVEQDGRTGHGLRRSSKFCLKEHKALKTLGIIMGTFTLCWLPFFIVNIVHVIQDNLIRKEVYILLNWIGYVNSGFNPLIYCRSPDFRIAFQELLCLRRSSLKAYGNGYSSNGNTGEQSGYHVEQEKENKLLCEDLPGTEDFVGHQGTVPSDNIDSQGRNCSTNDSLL
Dyrk1A artifact – counter-screen for Dyrk1A inhibitors: ADP-Glo luciferase artifacts; shares compounds with Dyrk1A ADPGlo; ADP-Glo luciferase artifact assay, no Dyrk1A, luminescence; AC50, µM (series often up to 12 µM), for the others: top-dose activity change, negative = inhibition; 1,300 tested, under 10 active;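 active means fitted half-maximal dose AC50 no more than ten times the top valid tested dose, with luminescence dropping as dose rises; inconclusive means poor fit, or flat fit with 30 to 70% inhibition; inactive means the rest, signal increases included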
* hit, by the source's call; ? = inconclusive; nt = no result given. Compounds with a hit are over-represented: about 1.6% of the library has one in this group of screens.

SMILES	dFosB act	Dyrk1A ADPGlo	Bfl-1 A1 inh	B2AR ag	Dyrk1A artifact
Cc1cnc(NC(=O)c2cc(-c3ccccc3)nn2-c2ccccc2)s1	4	-2	nt	-6	nt
COc1cccc(/C=N/Nc2nc(-c3cccnc3)nc3ccccc23)c1	-46	nt	-5	9	nt
COc1cc(C2NC(=O)CCC2[N+](=O)[O-])c(OC)cc1Br (stereo not drawn)	-8	-4	-1	-2	nt
O=c1cc(-c2ccc(O)c(O)c2)oc2cc(O[C@@H]3O[C@H](CO)[C@@H](O)[C@H](O)[C@H]3O)cc(O)c12	19*	60*	-6	-2	9%
O=C(CN1CCOCC1)Nc1nc2ccc([N+](=O)[O-])cc2s1	-2	81*	-1	2	9%
COc1cccc(C(=O)NCC(c2ccc3c(c2)OCO3)N2CCN(c3ccc(F)cc3)CC2)c1 (stereo not drawn)	-7	-6	0	2	nt
O=C(C[C@H]1C/C=C\C[C@@H](Cc2ccc(F)cc2)C(=O)OC[C@H]2CCCN2C1=O)NCCO	-6	-6	0	-3	nt
COc1ccc2[nH]c(C(=O)N/N=C/c3ccc(OC)c(O)c3)cc2c1	-10	63*	1	11	9%
N#Cc1c(=O)c2nc(NCCCO)ncc2n2c(=O)c3ccccc3[nH]c12	-5	56*	-1	0	9%
O=C(CN1CCOCC1)Nc1nc2ccc(F)cc2s1	1	51*	0	-7	11%
Cc1ccc(S(=O)(=O)N2CCN(C(=O)CSc3ncn[nH]3)CC2)cc1	2	nt	0	5	nt
CCc1cc(-c2[nH]ncc2-c2ccc3c(c2)OCO3)c(O)cc1O	-4	52*	-1	16	6%
Nc1ccc2c(c1)C(=O)C(=O)c1ccccc1-2	1	89*	0	81*	7%
O=C(Nc1ccc(NC(=O)c2cccs2)c(Cl)c1)c1ccco1	-11	2	0	-16	nt
CCOC(=O)Cc1c[nH]c2ccc([N+](=O)[O-])cc12	-2	27	nt	10	nt
CCOc1cc2[nH]c(=S)n(Cc3ccc(C(=O)NCCCOC)cc3)c(=O)c2cc1OCC	1	-2	0	16	nt
CC(C)/C=C1\CC/C(=C\c2ccc(N(C)C)cc2)C1=O	0	2	0	-13	nt
COc1cccc(-c2sc3ccccc3c2-c2ccc(OCCN3CCCC3)cc2)c1	6	51*	0	20	9%
CN1CCN(S(=O)(=O)c2ccc3ccccc3c2)CC1	-5	-4	0	0	nt
CSc1cccc(NC(=O)c2c(Cl)cnn2C)c1	-3	53*	0	3	9%
C[C@@H]1O[C@@H](OC[C@H]2O[C@@H](Oc3cc(O)c4c(=O)cc(-c5ccc(O)c(O)c5)oc4c3)[C@H](O)[C@@H](O)[C@@H]2O)[C@H](O)[C@H](O)[C@H]1O	12	59*	1	0	13%
CC(C)=CCc1c(O)ccc2c1OC(c1ccc(O)c(O)c1)CC2=O (stereo not drawn)	-8	64*	0	5	10%
N#Cc1nc(-c2cccs2)oc1NCc1ccccc1Cl	1	51*	0	0	11%
Oc1ccc(-c2csc(-c3cccnc3)n2)cc1O	5	51*	-7	-110	7%
COc1ccc(C(=O)c2sc3nc(-c4ccccc4)ccc3c2N)cc1OC	9	-5	0	-81	nt
SMILES	dFosB act	Dyrk1A ADPGlo	Bfl-1 A1 inh	B2AR ag	Dyrk1A artifact
CS(=O)(=O)c1nc(-c2ccc(Br)cc2)cc(-c2ccccc2)c1C#N	-4	2	-1	30	nt
Cc1c(Cc2ccccc2)c(=O)[nH]c(=O)n1C	4	-3	nt	3	nt
COc1ccc(-c2cc3ccc(OC)cc3cn2)cc1	-2	3	-9	-1	nt
Cn1nnnc1Sc1ncnc2scc(-c3ccc[nH]3)c12	0	52*	0	22	8%
O=C(COc1ccccc1)Nc1ccccc1C(=O)NC1CC1	7	3	0	-4	nt
Clc1ccc(C(c2ccccc2)N2CCNCC2)cc1 (stereo not drawn)	-1	5	0	20	nt
N#C/C(=C\c1ccc(O)c(O)c1)C(=O)NCCc1ccccc1	0	70*	0	-3	11%

Bioassay records deposited in PubChem BioAssay by several laboratories.
